Common to all, as to test: NCI-60 one-dose screen, 48 h (100 = growth as untreated, 0 = no growth, -100 = all killed)
What all share (conditions): 10 µM unless noted

The test system of assay [1] is DU-145 prostate.
The test system of assay [2] is K-562 leukemia.
For assay [3], the system named is MALME-3M melanoma.
In assay [4] the test system is MDA-MB-231 breast.
Assay [5] concerns RXF 393 renal.
The test system of assay [6] is SF-268 CNS.
Assay [7] relates to SF-295 CNS.
Assay [8] has as its system SF-539 CNS.
Assay [9] relates to UACC-257 melanoma.
The subject of assay [10] is M14 melanoma.
The test system of assay [11] is HCT-15 colon.
Assay [12] concerns HT29 colon.
The subject of assay [13] is SNB-75 CNS.
Assay [14] concerns SNB-19 CNS.
Assay [15] deals with U251 CNS.
Assay [16] has as its system PC-3 prostate.
Assay [17] relates to SK-MEL-5 melanoma.
The test system of assay [18] is UACC-62 melanoma.
Assay [19] deals with SK-MEL-28 melanoma.
Assay [20] deals with LOX IMVI melanoma.

About 83,000 compounds went through this panel and 20% of them were active in at least one assay; those are over-represented in the sample as a whole.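 Each cell line was grown in a 96-well plate and treated with one concentration of compound for 48 hours. Values below 10 were considered active.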 Values without a mark were called inactive. Calls of active or inactive are those of the source.

Turning to `CCOC(=O)c1c[nH]n2c(=S)ncnc12`, the growth in assay [1] was 108%; in assay [2], 106%; in assay [3], 109%; in [4], 109%; in assay [5], 113%; in [6] it was 98.5%. The growth is 109% in assay [7]; 105% in assay [8]; 102% in [9]; 103% in [10]; 102% in assay [11]; 100% in assay [12]. The growth in assay [13] is 90.7%; in assay [14], 96.1%; in [15] it was 102%; in assay [16], 117%; in assay [17] it was 105%; in [18], 97.5%. For the same compound, the growth in assay [19] was 108%.

For `C=C(C)[C@@H]1CC[C@]2(C(=O)NCCNCCNCCN)CC[C@]3(C)[C@H](CC[C@@H]4[C@@]5(C)CC[C@H](O)C(C)(C)[C@@H]5CC[C@]43C)[C@@H]12`, the growth was -8.34% [100 µM] (active) in assay [1]; -15.8% [100 µM] (active) in [2]; -100% [100 µM] (active) in assay [3]; -56.9% [100 µM] (active) in assay [4]; -82.9% [100 µM] (active) in [5]; -31% [100 µM] (active) in [6]. In addition, the growth in assay [7] is -84.7% [100 µM] (active); in assay [8], -100% [100 µM] (active); in assay [9], -39.6% [100 µM] (active); in [10] it was -31% [100 µM] (active); in [11] it was -24.8% [100 µM] (active); in [12], -39.6% [100 µM] (active). The growth in assay [13] was -79.3% [100 µM] (active); in assay [14], -74.5% [100 µM] (active); in [15], -71.6% [100 µM] (active); in [16], 1.07% [100 µM] (active); in assay [17], -90.1% [100 µM] (active); in [18] it was -100% [100 µM] (active). Also, the growth in assay [19] was -98.7% [100 µM] (active).

Turning to `C=C(C)[C@@H]1CC[C@]2(COC(=O)c3ccccc3C(=O)O)CC[C@]3(C)[C@H](CC[C@@H]4[C@@]5(C)CC[C@H](OC(=O)c6ccccc6C(=O)O)C(C)(C)[C@@H]5CC[C@]43C)[C@@H]12`, the growth in assay [1] was 29.7% [100 µM]; in [2], 44.7% [100 µM]; in [3], 30.7% [100 µM]; in assay [4], -26.2% [100 µM] (active); in [5], -21.9% [100 µM] (active); in [6], 18% [100 µM]. In addition, the growth was 10.2% [100 µM] in assay [7]; 10.6% [100 µM] in [8]; 92.9% [100 µM] in assay [9]; 29.6% [100 µM] in [10]; 18.1% [100 µM] in assay [11]; 64.3% [100 µM] in [12]. Further, the growth was -20.7% [100 µM] (active) in [13]; 4.01% [100 µM] (active) in assay [14]; 4.32% [100 µM] (active) in assay [15]; 16.2% [100 µM] in assay [16]; 11.9% [100 µM] in assay [17]; -18.7% [100 µM] (active) in assay [18]. Moreover, the growth in assay [19] was 31.3% [100 µM].

Take `C/C=C/C1OC23CCCCC2C(C#N)(C(=N)O3)C1(C#N)C#N` (centres undefined): the growth was 95.1% in assay [1]; 94.7% in [2]; 99% in [3]; 110% in assay [4]; 116% in assay [5]; 97.6% in assay [6]. Besides, the growth was 110% in assay [7]; 98.2% in assay [8]; 93.3% in [9]; 92.8% in assay [10]; 85% in [11]; 109% in assay [12]. For the same compound, the growth in assay [13] is 85.9%; in [14], 101%; in [15], 102%; in [16], 98.1%; in assay [17] it was 99.1%; in assay [18] it was 87%. The growth in assay [19] is 109%.

Regarding `COc1cc2c(O)n(CCCN3CCOCC3)c3c4cnc5cccc(c(=O)c3c2cc1OC)c54`, the growth was 18% in [1]; 40.7% in assay [2]; 67.4% in assay [3]; 48.7% in [4]; 30.4% in assay [5]; 33.1% in [6]. Also, the growth in [7] was 17.1%; in [8] it was 24.5%; in [9], 44%; in assay [10] it was 16.6%; in [11] it was 57.4%; in assay [12], 29.2%. The growth in [13] is 38.9%; in assay [14], 19.4%; in assay [15], 16.9%; in assay [16], 30.6%; in assay [17] it was 20.9%; in assay [18], 10.5%. For the same compound, the growth was 11.3% in assay [20] and 66.2% in assay [19].

With `Clc1ccc2nc(-c3ccc(-c4ccc(/C=N/NC5=NCCN5)cc4)s3)cn2c1`, the growth is 101% in assay [1]; 4.14% (active) in [2]; 94.3% in assay [3]; 96.3% in assay [4]; 82.5% in [5]; 94.2% in assay [6]. Moreover, the growth in [7] is 97.2%; in assay [8], 83.1%; in [9] it was 101%; in assay [10], 97.7%; in assay [11] it was -27.3% (active); in [12], 38.8%. Moreover, the growth in assay [13] is 83.9%; in assay [14], 97.1%; in assay [15] it was 97.5%; in [16], 89.4%; in assay [17], 93%; in assay [18], 102%. For the same compound, the growth in assay [19] is 99.5%.

Consider `CCN=Cc1c(O)c(O)c(C(C)C)c2cc(C)c(-c3c(C)cc4c(C(C)C)c(O)c(O)c(C=NCC)c4c3O)c(O)c12`, for which the growth in [1] is 53%; in [2], 16.4%; in [3], 75.1%; in [4], 50.5%; in assay [5], 68.2%; in [6], 44.7%. For the same compound, the growth is 29.5% in [7]; 55.2% in assay [8]; 85.2% in [9]; 61.6% in assay [10]; 23.2% in assay [11]; 25% in assay [12]. The growth is 57.7% in [13]; 27.3% in assay [14]; 25.8% in [15]; 29.4% in assay [16]; 95.4% in assay [17]; 76.8% in assay [18]. Further, the growth in assay [19] was 74.9%.

With `CC(C)c1ccc(C(=O)Nc2nc3ccc(O)cc3s2)cc1`, the growth in assay [1] was 42.1%; in [2] it was -1.97% (active); in assay [3], 26.3%; in [4] it was 73%; in assay [5], 67.3%; in [6] it was 51.5%. Besides, the growth in [7] is -36.4% (active); in assay [8], -21.9% (active); in [9], 25.9%; in [10], 3.05% (active); in assay [11], 7.82% (active); in [12] it was 30.4%. Further, the growth in [13] was 63.7%; in assay [14] it was 53.8%; in assay [15], 58.4%; in [16], 42.4%; in assay [17], -6.4% (active); in assay [18], 10.8%. In addition, the results for the growth in [20] and in assay [19] were -25.9% (active) and 26.5%, respectively.

These data come from PubChem BioAssay (NCI).
